The source of these data is PubChem BioAssay (NCI).

Test systems include HCT-15 colon; HT29 colon; SNB-75 CNS; SNB-19 CNS; U251 CNS; PC-3 prostate; SK-MEL-5 melanoma; UACC-62 melanoma; LOX IMVI melanoma; SK-MEL-28 melanoma; SK-MEL-2 melanoma; EKVX NSCLC; SN12C renal; UO-31 renal; TK-10 renal; ACHN renal; CAKI-1 renal; A498 renal; CCRF-CEM leukemia; MOLT-4 leukemia.
Common to all, as to assay: NCI-60 one-dose screen, 48 h (100 = growth as untreated, 0 = no growth, -100 = all killed)
What all share (settings): 10 µM unless noted

About 83,000 compounds went through this panel and 20% of them were active in at least one assay; those are over-represented in the sample as a whole.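 The test compound was applied at a single concentration to cells in 96-well plates for 48 hours, and percent growth was recorded.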 Values without a mark were called inactive. Activity calls are given as the source filed them. The calls were made as follows: active = growth percent below 10; inactive = the rest.

For the molecule `CCn1c2ccc(O)cc2c2c(C)c3c[n+](C(C)C)ccc3c(C)c21`, the growth in the experiment on HCT-15 colon was 67.7%; in the experiment with HT29 colon, 54.8%; in the experiment with SNB-75 CNS it was 49.8%; in the experiment on SNB-19 CNS, 7.71% (active); with U251 CNS, 13.5%; in the experiment on PC-3 prostate, 61%. Further, the growth was 57.1% in the experiment on SK-MEL-5 melanoma; 15.1% in the experiment on UACC-62 melanoma; 30.9% with LOX IMVI melanoma; 22.8% in the experiment on SK-MEL-28 melanoma; 35% with SK-MEL-2 melanoma; 75.4% with EKVX NSCLC. Besides, the growth is -1.36% (active) in the experiment with SN12C renal; 68.3% in the experiment on UO-31 renal; 105% with TK-10 renal; 35.2% with ACHN renal; 89.8% with CAKI-1 renal; 68% in the experiment with A498 renal. The figures for the growth in the experiment on CCRF-CEM leukemia and in the experiment on MOLT-4 leukemia were 36.5% and 22.2%, respectively.

For the molecule `COc1cc(C2Cc3ncccc3-c3[nH]c(=O)c4cccnc4c32)cc(OC)c1OC` (stereo not given), the growth is 16.9% in the experiment on HCT-15 colon; 0.572% (active) with HT29 colon; 41.1% with SNB-75 CNS; 29.2% in the experiment on SNB-19 CNS; 15.8% in the experiment on U251 CNS; 21.8% with PC-3 prostate. Moreover, the growth in the experiment with SK-MEL-5 melanoma was 18.6%; with UACC-62 melanoma it was 28.2%; in the experiment with LOX IMVI melanoma it was 29.2%; in the experiment on SK-MEL-28 melanoma, 66.4%; with SK-MEL-2 melanoma, 19.4%; in the experiment with EKVX NSCLC it was 44.2%. For the same molecule, the growth with SN12C renal was 39.8%; with UO-31 renal, 38.6%; in the experiment on TK-10 renal, 52.6%; in the experiment with ACHN renal, 46.4%; with CAKI-1 renal, 31.8%; with A498 renal it was -1.31% (active). The growth in the experiment on CCRF-CEM leukemia was 22.1%; in the experiment on MOLT-4 leukemia, 23.8%.

`Clc1ccc(-c2cn3ccsc3n2)c(Cl)c1Cl`: the growth in the experiment with HCT-15 colon was 89.5%; in the experiment with HT29 colon it was 105%; in the experiment on SNB-75 CNS it was 86.4%; with SNB-19 CNS, 105%; in the experiment on U251 CNS it was 91%; in the experiment on PC-3 prostate it was 93.5%. Besides, the growth is 79.8% in the experiment on SK-MEL-5 melanoma; 67.7% in the experiment with UACC-62 melanoma; 80.7% in the experiment on LOX IMVI melanoma; 120% in the experiment with SK-MEL-28 melanoma; 88.6% in the experiment with SK-MEL-2 melanoma; 65.2% with EKVX NSCLC. The growth is 77.9% with SN12C renal; 70.1% in the experiment with UO-31 renal; 105% in the experiment on TK-10 renal; 90.1% with ACHN renal; 71.8% with CAKI-1 renal; 76.7% in the experiment on A498 renal. For the same molecule, the growth is 93.6% in the experiment on CCRF-CEM leukemia and 80.4% in the experiment on MOLT-4 leukemia.

In the case of `COc1cccc(/C=C/C(=O)c2cc3c(N)c(C(=O)Nc4cccc(Cl)c4C)sc3nc2C)c1`, the growth in the experiment with HCT-15 colon is -57.4% (active); in the experiment on HT29 colon, -80.7% (active); in the experiment with SNB-75 CNS, -1.75% (active); in the experiment on SNB-19 CNS it was -35.7% (active); with U251 CNS it was -78.4% (active); in the experiment on PC-3 prostate, 13.9%. For the same molecule, the growth is -31.3% (active) with SK-MEL-5 melanoma; 1.73% (active) with UACC-62 melanoma; -64.2% (active) in the experiment with LOX IMVI melanoma; 16.3% with SK-MEL-28 melanoma; -17.3% (active) in the experiment on SK-MEL-2 melanoma; 39.8% in the experiment with EKVX NSCLC. Also, the growth in the experiment on SN12C renal was -22.7% (active); in the experiment on UO-31 renal, -43.4% (active); in the experiment with TK-10 renal, -18% (active); in the experiment with ACHN renal, 6.8% (active); with CAKI-1 renal, -47.4% (active); with A498 renal it was -13.2% (active). For the same molecule, the results for the growth with CCRF-CEM leukemia and with MOLT-4 leukemia were 7.19% (active) and 14.3%, respectively.

Consider `CC/C(Cc1ccccc1)=C(\c1ccc(OCCN2CCCCCC2)cc1)c1ccc(OC(=O)NCc2ccccc2)cc1`, for which the growth in the experiment with HCT-15 colon is 9.25% (active); with HT29 colon, 5.23% (active); with SNB-75 CNS, 66.4%; with SNB-19 CNS it was 72.5%; with U251 CNS it was 49.6%; with PC-3 prostate it was 54.8%. In addition, the growth in the experiment on SK-MEL-5 melanoma was 72.5%; with UACC-62 melanoma it was 75.3%; in the experiment on LOX IMVI melanoma, 4.35% (active); in the experiment on SK-MEL-28 melanoma, 87.2%; with SK-MEL-2 melanoma it was 98.9%; with EKVX NSCLC it was 69.5%. Besides, the growth in the experiment on SN12C renal is 66%; with UO-31 renal, 59.2%; in the experiment on TK-10 renal, 91.6%; in the experiment with ACHN renal it was 95%; in the experiment on CAKI-1 renal, 93.8%; in the experiment with A498 renal, 82.5%. For the same molecule, the growth in the experiment on CCRF-CEM leukemia was 47.5%; with MOLT-4 leukemia, 42.6%.

For `COc1cc2ncnc(Nc3ccc(F)c(Cl)c3)c2cc1OCC(=O)N1CCN(c2ccc(F)cc2)CC1`, the growth with HCT-15 colon was 92.7%; in the experiment on HT29 colon, 86.7%; in the experiment with SNB-75 CNS it was 91.2%; in the experiment on SNB-19 CNS it was 83.6%; in the experiment with U251 CNS, 107%; with PC-3 prostate, 94.6%. The growth in the experiment on SK-MEL-5 melanoma is 98.2%; with UACC-62 melanoma it was 87.9%; in the experiment with LOX IMVI melanoma, 93.3%; in the experiment with SK-MEL-28 melanoma, 98.4%; in the experiment on SK-MEL-2 melanoma, 97.5%; with EKVX NSCLC, 78.3%. The growth with SN12C renal was 88.2%; in the experiment on UO-31 renal, 44.5%; in the experiment on TK-10 renal it was 38.2%; in the experiment on ACHN renal, 45.9%; in the experiment on CAKI-1 renal, 44.8%; in the experiment on A498 renal it was 72.5%. In addition, the growth in the experiment with CCRF-CEM leukemia is 113%; in the experiment with MOLT-4 leukemia, 85.8%.

Consider `CCN(CC)c1ccc(/C=N/NC(=O)c2ccc(Nc3ccnc(C(F)(F)F)c3)cc2)c(O)c1`, for which the growth in the experiment on HCT-15 colon was 19.6%; in the experiment with HT29 colon it was 0.587% (active); in the experiment with SNB-75 CNS it was 37.1%; with SNB-19 CNS, 15.5%; with U251 CNS it was 14%; in the experiment on PC-3 prostate it was 19.6%. For the same molecule, the growth is -50.6% (active) with SK-MEL-5 melanoma; 5.86% (active) in the experiment on UACC-62 melanoma; -25.4% (active) in the experiment on LOX IMVI melanoma; 47.4% in the experiment on SK-MEL-28 melanoma; 56.8% with SK-MEL-2 melanoma; 11.2% in the experiment with EKVX NSCLC. For the same molecule, the growth in the experiment on SN12C renal is 24.4%; in the experiment with UO-31 renal, 4.15% (active); in the experiment on TK-10 renal, 43.5%; in the experiment with ACHN renal it was 7.21% (active); with CAKI-1 renal it was 7.86% (active); in the experiment with A498 renal, 44.3%. In addition, the growth with CCRF-CEM leukemia was 25.5%; in the experiment with MOLT-4 leukemia it was 103%.

As to `COCCCOc1cc(C[C@@H](C[C@H](N)[C@@H](O)C[C@H](C(=O)NCC(C)(C)C(N)=O)C(C)C)C(C)C)ccc1OC`, the growth was 111% in the experiment with HCT-15 colon; 106% in the experiment on HT29 colon; 88.4% in the experiment with SNB-75 CNS; 106% with SNB-19 CNS; 98.7% in the experiment on U251 CNS; 90.7% in the experiment with PC-3 prostate. Also, the growth with SK-MEL-5 melanoma was 106%; in the experiment on UACC-62 melanoma, 102%; in the experiment on LOX IMVI melanoma, 95%; in the experiment on SK-MEL-28 melanoma it was 104%; with SK-MEL-2 melanoma, 104%; in the experiment on EKVX NSCLC it was 92.6%. Further, the growth was 104% in the experiment with SN12C renal; 84.4% with UO-31 renal; 109% with TK-10 renal; 101% with ACHN renal; 89.2% in the experiment on CAKI-1 renal; 103% in the experiment on A498 renal. Also, the growth in the experiment on CCRF-CEM leukemia was 110%; with MOLT-4 leukemia, 103%.
